Laboratory results from ChEMBL document CHEMBL5724796, “Tm Shift (DSF) assay results for EUbOPEN Chemogenomics Library” (2024).
Several values for one entry are separate records, joined by “and”; a condition that tells them apart may be missing. Identical values can stand only once.

Key:
Settings in all cases: Compound concentration 20.0 uM
[1] = molecular target: Bromodomain-containing protein 4 (Homo sapiens) (UniProt O60885)
[2] = molecular target: Cyclin-dependent kinase 2 (Homo sapiens) (UniProt P24941)
[3] = molecular target: Casein kinase I isoform delta (Homo sapiens) (UniProt P48730)
[4] = molecular target: Glycogen synthase kinase-3 beta (Homo sapiens) (UniProt P49841)
[5] = molecular target: Mitogen-activated protein kinase 1 (Homo sapiens) (UniProt P28482)
[6] = molecular target: T1, Aurora kinase A (Homo sapiens) (UniProt O14965)
T1 sequence (whole entry): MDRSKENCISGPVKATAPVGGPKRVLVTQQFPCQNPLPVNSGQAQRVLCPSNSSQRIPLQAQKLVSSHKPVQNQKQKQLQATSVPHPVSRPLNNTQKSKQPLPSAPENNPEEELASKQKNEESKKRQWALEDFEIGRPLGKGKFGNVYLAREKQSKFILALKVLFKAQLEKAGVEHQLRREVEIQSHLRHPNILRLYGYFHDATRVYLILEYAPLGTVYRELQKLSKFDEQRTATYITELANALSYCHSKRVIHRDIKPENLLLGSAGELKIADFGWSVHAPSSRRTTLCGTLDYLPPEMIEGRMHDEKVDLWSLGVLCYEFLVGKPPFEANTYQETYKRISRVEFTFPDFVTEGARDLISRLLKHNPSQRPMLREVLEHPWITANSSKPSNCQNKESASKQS

[7] = molecular target: T2, Transcription intermediary factor 1-alpha (Homo sapiens) (UniProt O15164)
T2 sequence (whole entry): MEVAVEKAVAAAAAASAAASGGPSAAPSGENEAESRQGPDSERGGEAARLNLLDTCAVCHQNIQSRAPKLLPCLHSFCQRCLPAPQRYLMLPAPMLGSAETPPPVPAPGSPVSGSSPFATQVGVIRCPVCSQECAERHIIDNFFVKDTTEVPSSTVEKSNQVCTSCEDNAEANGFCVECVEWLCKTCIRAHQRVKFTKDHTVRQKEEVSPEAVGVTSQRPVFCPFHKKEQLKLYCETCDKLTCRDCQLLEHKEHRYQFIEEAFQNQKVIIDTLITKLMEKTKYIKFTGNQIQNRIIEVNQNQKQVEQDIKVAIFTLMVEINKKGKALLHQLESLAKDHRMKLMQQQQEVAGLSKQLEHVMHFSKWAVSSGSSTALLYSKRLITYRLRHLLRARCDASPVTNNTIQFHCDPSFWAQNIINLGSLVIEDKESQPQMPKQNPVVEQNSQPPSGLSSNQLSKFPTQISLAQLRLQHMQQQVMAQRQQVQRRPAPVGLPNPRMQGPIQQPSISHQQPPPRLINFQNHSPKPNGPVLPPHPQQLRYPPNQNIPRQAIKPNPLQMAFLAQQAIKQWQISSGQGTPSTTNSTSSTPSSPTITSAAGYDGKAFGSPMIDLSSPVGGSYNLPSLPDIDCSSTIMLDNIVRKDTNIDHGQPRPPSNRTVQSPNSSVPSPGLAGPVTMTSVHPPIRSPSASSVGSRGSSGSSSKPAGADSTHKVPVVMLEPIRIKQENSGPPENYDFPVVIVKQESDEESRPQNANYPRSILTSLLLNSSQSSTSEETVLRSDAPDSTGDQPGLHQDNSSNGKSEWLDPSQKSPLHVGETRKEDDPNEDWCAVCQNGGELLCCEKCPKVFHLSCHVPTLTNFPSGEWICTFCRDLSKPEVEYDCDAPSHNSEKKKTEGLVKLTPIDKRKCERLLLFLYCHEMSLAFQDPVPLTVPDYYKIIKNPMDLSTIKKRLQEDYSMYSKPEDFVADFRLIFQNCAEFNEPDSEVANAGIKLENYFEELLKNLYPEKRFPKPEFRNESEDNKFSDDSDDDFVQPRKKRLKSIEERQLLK

[8] = molecular target: Tyrosine-protein kinase ABL1 (Homo sapiens) (UniProt P00519)
Chain of Tyrosine-protein kinase ABL1 (Homo sapiens) (P00519 whole entry): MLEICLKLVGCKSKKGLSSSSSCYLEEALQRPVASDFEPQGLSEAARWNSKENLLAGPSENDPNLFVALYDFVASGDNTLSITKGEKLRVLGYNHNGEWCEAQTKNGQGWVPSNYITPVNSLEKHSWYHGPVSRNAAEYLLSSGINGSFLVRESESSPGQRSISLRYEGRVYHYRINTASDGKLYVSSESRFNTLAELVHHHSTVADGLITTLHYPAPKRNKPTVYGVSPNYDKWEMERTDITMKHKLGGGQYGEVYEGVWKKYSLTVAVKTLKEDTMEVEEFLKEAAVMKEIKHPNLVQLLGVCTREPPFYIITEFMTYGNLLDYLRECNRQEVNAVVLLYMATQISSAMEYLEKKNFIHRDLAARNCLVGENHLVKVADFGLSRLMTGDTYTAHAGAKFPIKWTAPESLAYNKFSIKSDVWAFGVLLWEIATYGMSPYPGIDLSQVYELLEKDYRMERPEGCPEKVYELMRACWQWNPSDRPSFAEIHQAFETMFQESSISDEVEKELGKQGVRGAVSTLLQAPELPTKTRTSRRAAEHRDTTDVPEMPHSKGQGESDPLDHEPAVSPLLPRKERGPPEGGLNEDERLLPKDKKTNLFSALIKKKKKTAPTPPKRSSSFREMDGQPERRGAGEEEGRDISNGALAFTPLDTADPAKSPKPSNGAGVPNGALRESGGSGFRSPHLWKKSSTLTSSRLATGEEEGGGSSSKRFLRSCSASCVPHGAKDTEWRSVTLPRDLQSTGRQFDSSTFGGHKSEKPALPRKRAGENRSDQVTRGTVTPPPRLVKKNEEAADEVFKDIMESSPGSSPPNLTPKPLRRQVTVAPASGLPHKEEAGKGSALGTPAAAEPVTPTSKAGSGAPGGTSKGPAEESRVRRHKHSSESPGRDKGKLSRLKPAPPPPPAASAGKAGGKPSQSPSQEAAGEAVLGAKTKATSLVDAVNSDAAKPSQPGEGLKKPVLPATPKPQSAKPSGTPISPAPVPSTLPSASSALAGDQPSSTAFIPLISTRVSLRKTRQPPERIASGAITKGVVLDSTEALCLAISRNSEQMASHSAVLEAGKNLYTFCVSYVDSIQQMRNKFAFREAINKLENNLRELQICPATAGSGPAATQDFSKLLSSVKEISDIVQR

Chain of Mitogen-activated protein kinase 1 (Homo sapiens) (P28482 whole entry): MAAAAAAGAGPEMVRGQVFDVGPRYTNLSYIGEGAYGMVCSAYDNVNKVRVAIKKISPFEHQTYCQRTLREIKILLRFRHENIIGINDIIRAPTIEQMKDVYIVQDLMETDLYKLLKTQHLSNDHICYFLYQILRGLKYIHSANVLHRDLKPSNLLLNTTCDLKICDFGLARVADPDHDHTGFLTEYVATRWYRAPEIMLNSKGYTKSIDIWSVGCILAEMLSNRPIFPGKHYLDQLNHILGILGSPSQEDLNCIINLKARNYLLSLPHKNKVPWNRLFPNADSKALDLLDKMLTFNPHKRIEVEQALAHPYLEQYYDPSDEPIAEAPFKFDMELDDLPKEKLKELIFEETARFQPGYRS
Chain of Casein kinase I isoform delta (Homo sapiens) (P48730 whole entry, looked up, canonical isoform): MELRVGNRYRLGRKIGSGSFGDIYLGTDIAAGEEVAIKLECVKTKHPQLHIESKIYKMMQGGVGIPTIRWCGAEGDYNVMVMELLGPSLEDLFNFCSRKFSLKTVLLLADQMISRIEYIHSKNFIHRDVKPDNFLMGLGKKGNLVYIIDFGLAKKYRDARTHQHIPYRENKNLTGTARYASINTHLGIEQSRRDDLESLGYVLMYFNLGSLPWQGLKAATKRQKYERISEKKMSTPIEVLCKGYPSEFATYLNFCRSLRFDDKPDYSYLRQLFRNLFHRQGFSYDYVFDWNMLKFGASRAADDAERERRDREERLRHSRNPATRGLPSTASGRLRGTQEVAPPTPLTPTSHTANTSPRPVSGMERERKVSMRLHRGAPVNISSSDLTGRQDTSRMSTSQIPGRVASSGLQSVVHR
Chain of Glycogen synthase kinase-3 beta (Homo sapiens) (P49841 whole entry, looked up): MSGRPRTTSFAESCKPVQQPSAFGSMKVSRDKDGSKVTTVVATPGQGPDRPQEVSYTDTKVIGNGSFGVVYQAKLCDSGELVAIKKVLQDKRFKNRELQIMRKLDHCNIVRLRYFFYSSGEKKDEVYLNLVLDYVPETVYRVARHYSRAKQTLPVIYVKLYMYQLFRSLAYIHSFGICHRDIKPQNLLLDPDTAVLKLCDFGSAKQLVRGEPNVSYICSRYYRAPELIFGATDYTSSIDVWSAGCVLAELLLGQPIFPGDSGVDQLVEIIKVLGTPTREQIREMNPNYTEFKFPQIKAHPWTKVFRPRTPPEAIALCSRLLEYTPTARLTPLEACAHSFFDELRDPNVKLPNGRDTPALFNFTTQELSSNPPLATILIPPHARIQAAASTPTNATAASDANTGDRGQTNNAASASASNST

SMILES | ΔTm [1] | ΔTm [2] | ΔTm [3] | ΔTm [4] | ΔTm [5] [°C] | ΔTm [6] | ΔTm [7] | ΔTm [8]
Cc1nc(Nc2ncc(C(=O)Nc3c(C)cccc3Cl)s2)cc(N2CCN(CCO)CC2)n1 | -1.33 °C | 0.19 °C | 1.36 °C | -0.52 °C | -0.01 | 4.44 °C | -0.67 °C | –
Cc1nn(CC(F)(F)F)cc1Nc1ncc(Br)c(NCc2ccc(S(N)(=O)=O)cc2)n1 | -2.79 °C | 0.52 °C | 0.99 °C | -0.15 °C | 2.84 | 6.65 °C | 1.38 °C | 2.53 °C
CCn1ncc2c(NC3CCOCC3)c(-c3nnc(Cc4sc(C)nc4C)o3)cnc21 | -1.68 °C | -0.03 °C | 0.21 °C | -0.23 °C | 0.54 | -2.35 °C | 0.22 °C | 0.37 °C
CN1CCN(c2ccc3nc(-c4c(N)c5c(F)cccc5[nH]c4=O)[nH]c3c2)CC1 | -0.49 °C | 0.73 °C | 2.74 °C | 3.22 °C | -0.2 | 2.63 °C | -0.57 °C | –
COCCOc1cc(CC2CCN(CCc3ccc4c(c3)C(=O)CCO4)CC2)ccc1Br | -2.23 °C | 0.15 °C | -0.07 °C | -0.17 °C | 0.56 | -2.41 °C | -0.98 °C | 0.83 °C
O=C(O)Cn1nnc(-c2ccc(CN(CCCCOc3ccc(CN4CCCC4)cc3)CCc3ccccc3)cc2)n1 | -3.23 °C | -1.15 °C | 0.14 °C | -0.71 °C | -0.45 | -2.88 °C | -1.13 °C | 0.12 °C
COc1ccccc1S(=O)(=O)Nc1ccc2c(c1)CN(C)C(=O)N2 | – | 0.12 °C | -0.3 °C | -0.34 °C | 0.22 | -2.31 °C | -0.41 °C | 0.3 °C
CN(Cc1cc(Br)cc(Br)c1N)C1CCCCC1 | -2.64 °C | -0.09 °C | -0.11 °C | -0.69 °C | – | -0.8 °C | 0.31 °C | -0.03 °C
Cc1n[nH]c(C)c1Cc1sc2c(c1C(=O)N1C[C@H](O)CO1)c(=O)n(C)c(=O)n2CC(C)C | -2.67 °C | 0.95 °C | -0.14 °C | -0.85 °C | 0.11 | -1.57 °C | 0.69 °C | 0.44 °C
Cc1cc(C)cc(Oc2ccc(CNC(=O)[C@H](C)N)cc2C)c1 | -1.81 °C | 0.25 °C | 0.15 °C | -1.22 °C | -0.21 | -0.6 °C | -1.58 °C | 1.83 °C
CC(=O)N1CCc2c(c(N3CCCc4cc(-c5cnn(C)c5)c(C(F)F)cc43)nn2C2CCOCC2)C1 | 0.99 °C | -0.16 °C | 0.23 °C | -0.52 °C | -0.44 | -1.07 °C | -1.11 °C | 0.45 °C
CSc1cccc(Nc2ncc3cc(-c4c(Cl)cccc4Cl)c(=O)n(C)c3n2)c1 | -0.42 °C | 0.94 °C | 0.35 °C | – | -1 | -0.33 °C | – | –
NC(=S)c1cccc(-c2cn(C3CCN(S(=O)(=O)C(F)(F)F)CC3)c3cc(CNC(=O)C4CNC4)ccc23)c1 | -0.14 °C | 1.5 °C | -0.09 °C | -0.8 °C | 0.28 | -1.57 °C | 0 °C | 0.61 °C
CN1CC[C@@H](Oc2ccc(F)c(-c3nc4c(o3)C(=O)c3ccccc3C4=O)c2Cl)C1 | 0.99 °C | 0.38 °C | -0.29 °C | -0.09 °C | 0.24 | -1.95 °C | -0.66 °C | 0.09 °C
CC(C)Cc1nn(C)c(=O)c2c(SCCCO)n(Cc3cccc4ccccc34)cc12 | -4.1 °C and -4.31 °C | -0.96 °C and -1.96 °C | -8.7 °C and -11.7 °C | -0.77 °C and -4.36 °C | – | -2.79 °C and -2.11 °C | -0.87 °C and 0.82 °C | -3.82 °C and -3.97 °C
CCc1oc2ccccc2c1C(=O)c1cc(Br)c(O)c(Br)c1 | -6.7 °C | -2.31 °C | -9.78 °C | 0 °C | -2.33 | 0.35 °C | 0 °C | 0.11 °C
CNc1ncc2cc(-c3cc(NC(=O)NCCC(C)(C)C)c(F)cc3C)c(C)nc2n1 | -2.79 °C | 0.45 °C | 0.25 °C | 1.15 °C | -2.34 | -0.92 °C | -0.11 °C | –
C[C@@H]1CCC[C@H](C)N1NC(=O)c1ccc(Cl)c(S(N)(=O)=O)c1 | -0.69 °C | 0.04 °C | -0.23 °C | -0.93 °C | 0.04 | -1.59 °C | 0.4 °C | 0.07 °C
CS(=O)(=O)N1CCN(C(=O)c2cnc3ccc(F)cc3c2N2CCC(C#N)(c3ccccc3)CC2)CC1 | -2.17 °C | -0.17 °C | 0.48 °C | 0.47 °C | -0.62 | -0.82 °C | 0 °C | 0.43 °C
CNCc1ccc(-c2[nH]c3cc(F)cc4c3c2CCNC4=O)cc1 | -1.77 °C | 0.36 °C | 0.56 °C | 5.05 °C | 0.13 | – | -0.05 °C | 0.58 °C
COCc1nc2cnc3cc(-c4c(C)noc4C)c(OC[C@H]4CCNC4)cc3c2n1[C@H](C)c1ccccc1 | – | 0.15 °C | 0.02 °C | -0.25 °C | 0.32 | -1.27 °C | 1.49 °C | 0.66 °C
CCCCCCCCCCCCCCCCNNC(=O)c1cccs1 | -1.37 °C | -0.3 °C | 0.26 °C | -1.02 °C | 0.48 | -0.52 °C | -0.93 °C | 0.05 °C
